# This is part of a sample that, as a whole, favours compounds with a hit. Of some 83,000 tested, about 20% had one in any assay.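 Method: cells in 96-well plates; compound added at one concentration; 48 h incubation; percent growth measured; values under 10 scored active.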 Values without a mark were called inactive. The source made the active and inactive calls.
# Test system: U251 CNS
# Assay: NCI-60 one-dose screen, 48 h (100 = growth as untreated, 0 = no growth, -100 = all killed)
# Details: 10 µM unless noted
row,Structure (SMILES),growth
1,CC1=C(C)C(=O)C(Nc2ccc(C)cc2)=C(Br)C1=O,104%
2,Cc1ccc(N2CCN(C3=C(Cl)C(=O)c4ncccc4C3=O)CC2)cc1,72.4%
3,COc1ccc2[nH]cc(-c3nc(N)nnc3-c3cn(C)c4ccc(Br)cc34)c2c1,20.2%
4,O=C(/C=C/c1ccccc1Cl)Nc1ncc(Cc2cc(Cl)ccc2Cl)s1,16.6%
5,CN(C)S(=O)(=O)c1ccc(-c2nc(C(Cl)Cl)nc3cc(-c4ccc(F)cc4)nn23)cc1,2.76% (active)
6,Fc1ccc(-c2cn3c(-c4c[nH]c5ccc(Br)cc45)csc3n2)cc1,47.8%
7,C#Cc1nc(/C=C/CCCCCCC(=O)NO)cs1,63.2%
8,C#C[C@]1(O)CC[C@H]2[C@@H]3CC=C4c5sc(Nc6ncccc6C)nc5CC[C@]4(C)[C@H]3CC[C@@]21C,3.14% (active)
9,CC(C)=CCC[C@](C)(O)[C@H]1CC[C@]2(C)[C@@H]1CC[C@@H]1[C@@]3(C)CC[C@H](N)C(C)(C)[C@@H]3CC[C@]12C,48.2%
10,Cc1cc2nc3c4cc(C#N)ccc4n(CCN(C)C)c3nc2cc1C,2.73% (active)
11,N#Cc1c(-c2cccs2)cc(-c2cnccn2)nc1SCC(=O)N/N=C/c1ccncc1,105%
12,CCOC(=O)c1cccc(NC2=C(Cl)C(=O)C(C)=C(C)C2=O)c1,90.9%
13,c1ccc(-c2cn3c(-c4c[nH]c5ccccc45)csc3n2)cc1,61%
14,Cc1cc(Br)ccc1-n1cc(C#N)c(N)c1C(=O)c1ccc(Br)cc1,99.9%
15,Cn1cc(-c2cc3ncnc(Nc4ccc(NC(=O)Nc5cc(C(C)(C)C)on5)cc4)c3s2)cn1,37.9%
16,Nc1cc(C(=O)N/N=C\c2ccc(OC(F)F)c(OC3CCCC3)c2)nn1CC(O)c1ccccc1 (stereo not given),94.7%
17,COc1ccc(C2CC(c3cccc(OCCCCOc4cccc(C5=NOC(c6ccc(OC)cc6)C5)c4)c3)=NO2)cc1 (stereo not given),77.3%
18,O=C(COc1ccc(/C=C2\C(=O)Nc3ccc(Cl)cc32)cc1)Nc1ccc(Cl)cc1,5.92% (active)
19,Cn1cc(-c2nnc(N)nc2-c2c[nH]c3ccc(F)cc23)c2cc(Br)ccc21,17.5%
20,C[C@H](Nc1ncnc2ccc(-c3cnc(Cl)c(NS(C)(=O)=O)c3)cc12)c1ccccc1,-52.6% (active)

row,Structure (SMILES),growth
1,O=C(CSc1nc2ccccc2c(=O)n1CCc1ccccc1)Nc1ccc(S(=O)(=O)Nc2ccc(Cl)nn2)cc1,92.9%
2,NS(=O)(=O)c1ccc(Nc2nc(N/N=C/C=C/c3ccccc3)nc(Nc3ccccc3)n2)cc1,51.1%
3,O=C1[C@H]2Cc3c([nH]c4ccccc34)[C@H](c3ccc(Br)cc3)N2C(=O)CN1C1CCN(CC2CCCCC2)CC1,55.9%
4,CCc1cc2c(cc1Cl)nc1c(=O)[nH]c(=O)nc-1n2CCOCC(C)(C)C,83.4%
5,COc1ccc(-c2nc(C#N)c(N3CCC(S(=O)(=O)N4CCOCC4)CC3)o2)cc1,104%
6,COC(=O)c1ccc(NC2=C(Cl)C(=O)c3nc(C)ccc3C2=O)cc1,46.9%
7,Cc1ccccc1N1CCN(C2=C(Cl)C(=O)c3ncccc3C2=O)CC1,71.3%
8,CC[C@]12C=CCN3CC[C@@]4(c5ccc(OC)cc5N(C)[C@H]4[C@@](O)(C(=O)OC)[C@@H]1OC(=O)CCN1CCc4ccccc4C1)[C@@H]32,87.5%
9,Cc1nc(N)sc1-c1csc(Nc2ccc(C(F)(F)F)cc2)n1,53.3%
10,Cn1cc(-c2nnc(N)nc2-c2c[nH]c3ccc(Br)cc23)c2cc(Br)ccc21,99.7%
11,C#C[C@]1(O)CC[C@H]2[C@@H]3CC=C4c5sc(N(C)c6ccccc6)nc5CC[C@]4(C)[C@H]3CC[C@@]21C,60.6%
12,NS(=O)(=O)c1ccc(Nc2nc(Nc3ccccc3)nc(N3N=C(c4ccc(Cl)cc4)CC3c3ccc(Cl)cc3)n2)cc1 (stereo not given),61.3%
13,O=C(CCCCCCN1CC(=O)N2[C@@H](c3ccc(Cl)s3)c3[nH]c4ccccc4c3C[C@H]2C1=O)NO,50.3%
14,CCCCc1nc2c(N)nc3ccccc3c2n1Cc1cccc(CN)c1,38.5%
15,N#C/C(=C\c1ccc(-c2ccc(Cl)c(Cl)c2)o1)C(=O)Nc1ncc(Cc2ccc(Cl)cc2)s1,3.74% (active)
16,O=C(Nc1ccc(Cl)c(C(F)(F)F)c1)Nc1ccc2oc(=O)ccc2c1,31.3%
17,COc1ccc2[nH]cc(/C=N/Nc3ccnc4cc(Cl)ccc34)c2c1,-83.3% (active)
18,O=C1Nc2ccccc2/C1=C/c1ccc(OCC(=O)c2ccccc2)cc1,100%
19,NS(=O)(=O)c1nnc(/N=C/c2c(O)[nH]c3ccccc23)s1,99.9%
20,COc1cc(/C=C2/C(=O)Nc3ccc(Cl)cc32)ccc1OCc1ccc(Cl)cc1,50.7%

# From PubChem BioAssay (NCI)
